Data published in PubChem BioAssay AID1631 (National Center for Advancing Translational Sciences (NCATS), 2009).
Out of some 260,000 compounds screened, about 890 (0.34%) were called active. Not shown: some 1% with an inconclusive outcome. Calls follow the shape of the dose curve; as a rule, active = well fitted activation curve with a large enough effect; inconclusive = small, poorly fitted or top-dose-only effect; inactive = no such curve, though single readings can be large or run the other way. The sample as a whole holds a higher share of actives than the screen did.

Target: Pyruvate kinase PKM (Homo sapiens) (UniProt P14618)
Sequence (P14618 whole entry, looked up, canonical isoform): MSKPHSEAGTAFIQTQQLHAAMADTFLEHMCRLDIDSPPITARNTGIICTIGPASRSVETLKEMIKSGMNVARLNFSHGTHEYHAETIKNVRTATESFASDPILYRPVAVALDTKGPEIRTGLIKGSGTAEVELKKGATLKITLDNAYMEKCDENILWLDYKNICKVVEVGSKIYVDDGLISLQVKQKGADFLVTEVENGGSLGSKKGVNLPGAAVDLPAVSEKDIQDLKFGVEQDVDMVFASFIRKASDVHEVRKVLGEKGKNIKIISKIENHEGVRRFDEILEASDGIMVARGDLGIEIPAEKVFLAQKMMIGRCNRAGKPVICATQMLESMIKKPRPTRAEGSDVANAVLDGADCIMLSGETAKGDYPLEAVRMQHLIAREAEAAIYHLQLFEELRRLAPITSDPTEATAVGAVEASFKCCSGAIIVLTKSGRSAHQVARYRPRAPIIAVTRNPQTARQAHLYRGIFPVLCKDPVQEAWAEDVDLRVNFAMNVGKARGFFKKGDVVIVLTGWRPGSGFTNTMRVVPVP
Assay: qHTS Assay for Activators of Human Muscle isoform 2 Pyruvate Kinase; also: nearly all actives have a fitted effect of over 55% in size
Settings: purified PKM2, Kinase-Glo ATP luminescence; Potency: activation; series mostly up to 57.5 µM; activation: at the top concentration
How it was run: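 Purified hPK-M2 (>95%) run at intermediate activity with 0.1 mM ADP and 0.5 mM PEP in 50 mM imidazole pH 7.2, KCl, MgCl2; 1 h room temperature. ATP formed read by Kinase-Glo luminescence; normalized to uninhibited and no-enzyme controls.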
% is scaled to controls: 0 for no effect and ±100 for the full control effect; potency is read from the fitted curve at half-maximal effect.

activation, inactive:
COc1ccc(C(=O)CC(=O)c2ccc(C)cc2)c(O)c1 2.2%
COc1ccc(N2CCN(S(=O)(=O)CCNC(=O)C34CC5CC(CC(C5)C3)C4)CC2)cc1 0.848%
COc1ccccc1CN1CCN(C(c2ccccc2)c2ccccc2)CC1 -7.24%
O=C(CC1C(=O)NCCN1C(=O)c1ccc([N+](=O)[O-])cc1)Nc1cccc(Cl)c1 (centres undefined) 4.48%
O=C(Nc1cccc(-n2cnnn2)c1)c1cccnc1 -9.49%
C[N+](C)(C)CCNC(=O)c1c(O)c2c([nH]c1=O)CCCC2 8.74%
CCOC(=O)C1(CCOc2ccccc2)CCN(Cc2cc(OC)cc(OC)c2)CC1 0.213%
CCCn1c(CCNc2nc(-c3ccc(OC)cc3)cs2)nc2ccccc21 -1.57%
CCC(C)C(=O)Nc1ccccc1N1CCN(c2ccc(F)cc2)CC1 (centres undefined) -0.773%
CC1CCN(C2=NC(=O)/C(=C/c3ccc(O)cc3)S2)CC1 -2.26% [at 11.5 µM, 0% is enzyme alone, no compound]
CCCn1c(C2CCCN2c2nc(-c3ccc(C)cc3)cs2)nc2cc(Cl)c(N3CCCCC3)cc21 (centres undefined) 1.71%
O=C(Nc1nnc(C2=COCCO2)o1)c1ccc([N+](=O)[O-])s1 -0.93%
O=C(N/N=C\c1cc2c(cc1Cl)OCO2)c1ccc(Br)s1 -0.0507%
Cc1nc(SCC(=O)N2CCc3ccccc3C2)c2c(C)c(C)sc2n1 0.304%
COc1ccc(CCNS(=O)(=O)c2cc3c(cc2C)NC(=O)CO3)cc1OC -0.455%
Oc1ccc(C2Nc3cccc4cccc(c34)N2)cc1 0%
Cc1ccc(C)c(S(=O)(=O)Nc2cc(C)on2)c1 -1.53%
Cc1cc(S(=O)(=O)NCc2ccccn2)c(Cl)cc1Cl -2.1% [at 11.5 µM, 0% is enzyme alone, no compound]
CCn1cc(CN2CCC(C(=O)Nc3cccc(-c4cccc(Cl)c4)c3)CC2)c(C)n1 -2.51%
COc1ccccc1CN(C)C(=O)c1cc2ccccc2o1 -9.51%
Cc1ccccc1C(=O)N1CCN(c2ccc(NC(=O)c3cccs3)cc2)CC1 -0.0426%
Cc1c(C=O)c2ccccc2n1CCOc1ccccc1 2.35%
COc1ccccc1N1CCN(C(=O)CCS(=O)(=O)c2ccc3c(c2)NC(=O)C(C)S3)CC1 (centres undefined) -0.108%
COc1cccc(CC(=O)Nc2nc(-c3ccc(OC)c(OC)c3)cs2)c1 2.09%
Cc1cccc(N2CCN(C(=O)c3cccc(N4C(=O)C5C6C=CC(C6)C5C4=O)c3)CC2)c1C (centres undefined) 4.01%
CCc1nnc(NC(=O)c2c(O)c3c([nH]c2=O)CCCC3)s1 -16.4%
CC(C)C(C)NC(=O)COc1nc2ccccc2nc1N(C)C1CCCCC1 (centres undefined) -0.269%
COc1cccc(Nc2nnc(SCC(=O)N3CC(=O)Nc4ccccc43)s2)c1 -4.51%
O=C(NCC(=O)N1CCN(c2ncc(C(F)(F)F)cc2Cl)CC1)c1ccc(Br)o1 -0.619%
CCN(C(=O)C1CCCN(c2nc(-c3ccc(OC)cc3)no2)C1)c1ccc(OC)cc1 (centres undefined) -0.765%
CSc1ccc(S(=O)(=O)Nc2cccc(F)c2)cc1 16.7%
COc1ccc(N2CCN(S(=O)(=O)c3ccc4c(c3)NC(=O)C(C)C(=O)N4)CC2)cc1 (centres undefined) 0.242%
CCC1CCCCN1C(=S)Nc1ccc(S(=O)(=O)Nc2ncccn2)cc1 (centres undefined) -19.6%
O=C(c1cc(C(=O)N2CCN(c3ccc(F)cc3)CC2)cc([N+](=O)[O-])c1)N1CCN(c2ccc(F)cc2)CC1 0.063%
CN(CC1CCCO1)S(=O)(=O)c1ccc(C(=O)Nc2ccc([N+](=O)[O-])cc2)cc1 (centres undefined) 0.137%
O=[N+]([O-])c1ccc2c(c1)Nc1nc3ccccc3nc1N2 -7.96%
COc1ccc(CN2CCCC(N3CCc4ccccc4C3)C2)c(O)c1 (centres undefined) 4.2%
COc1ccc(OCc2cc(C(=O)N3CCCC3)no2)c2ccccc12 -0.176%
COc1cc(/C=N/Nc2nc3ccccc3s2)ccc1O 8.69%
CCOc1cc(-c2cc(-c3ccc(NC(C)=O)cc3)nc(N)c2C#N)ccc1O -4.71%
O=C(Nc1cccc(F)c1)NC1CCCc2ccccc21 (centres undefined) -1.74%
COc1ccc(-c2nn(-c3ccccc3)cc2/C=C2/SC(=S)N(CCCC(=O)O)C2=O)c(C)c1 -3.19% [at 11.5 µM, 0% is enzyme alone, no compound]
Cc1ccc(C(=O)c2coc3ccc(O)c(CN(C)C)c23)cc1 2.77%
Nc1c(Cl)cc(-c2csc(N3CCCC3c3nc4cc(Cl)c(Cl)cc4n3CCOCCO)n2)cc1Cl (centres undefined) 0.478%
COc1ccc(N(C(=O)c2snc(C(N)=O)c2N)C(C(=O)NC2CCCC2)c2ccc(C)o2)c(OC)c1 (centres undefined) -4.98%
COC(=O)CN1C(=O)[C@H]2[C@@H](C3CC3)N3C(=O)CN(Cc4ccc(-c5ccccc5)cc4)C(=O)[C@@]3(Cc3ccccc3)[C@H]2C1=O 2.01%
COc1ccccc1CCNS(=O)(=O)c1cn(C)nc1C -9.14%
Cc1cc2c(cc1S(=O)(=O)NCc1ccc(Cl)cc1)OCC(=O)N2 9.78%
CCOC(=O)C1(CCOc2ccccc2)CCN(Cc2ccc(C#CCCO)cc2)CC1 0.498%
CC1CCCCC1NC(=O)CCS(=O)(=O)c1ccc2c(c1)NC(=O)CO2 (centres undefined) 0.549% [at 0.46 µM, 0% is enzyme alone, no compound]
CCCCC(=O)Nc1ccccc1N1CCN(c2ccc(F)cc2)CC1 -1.04% [at 11.5 µM, 0% is enzyme alone, no compound]
O=C(CCCCCn1c(=S)[nH]c2ccsc2c1=O)NC1CCCCC1 13.9% [at 0.46 µM, 0% is enzyme alone, no compound]
CCOC(=O)c1csc(CCNC(=O)c2oc3c(Cl)cc(C)cc3c2C)n1 0.455%
CCCNC(=O)c1ccc(N2CCC3(CC2)CC(c2ccc(Cl)cc2)=NO3)c([N+](=O)[O-])c1 -7.26%
C/C=C(/C)C(=O)Nc1cccc(C2=NOC3(C2)C[C@@H](C(N)=O)N(C(=O)C2(C)CC2)C3)c1 (some centres undefined) -13%
O=C(O)c1cccc2c1C(=O)N(C1CCCC1)C2 0.131%
O=C(Cc1ccc(Cl)c(Cl)c1)Nc1ccc(SC(F)F)cc1 2.17%
CSc1ccc(S(=O)(=O)N2CCC(C(=O)NCCc3ccccc3)CC2)cc1 0.33%
CCOc1cc(/C=C(\C#N)c2nc(-c3cccs3)c(NC(C)=O)s2)ccc1O 0.455%
CC(C)NS(=O)(=O)c1ccc(OCC(=O)NC2CCCCCC2)cc1 0.476%
CC/C=C/C(=O)N1CC2(CC(c3cccc(NC(=O)CC)c3)=NO2)C[C@H]1C(N)=O (some centres undefined) 26.5%
Cc1cc(C)c(SCCc2ccncc2)c(C)c1 0%

Potency, active:
Cc1nc(SCC(=O)N2CC(=O)Nc3ccccc32)c2c(C)c(C)sc2n1 12.6 µM
O=C(NCc1ccccn1)c1c(O)c2c([nH]c1=O)CCCC2 3.16 µM
Cc1ccccc1CN1C[C@@H]2C[C@@H](c3cn(C)nc3-c3ccccc3)N3CCC[C@@]23C1=O 5.62 µM
CC(=O)c1cc(C#N)c(SCC(=O)Nc2nccs2)nc1C 1 µM
CNC(=O)COc1ccc(S(=O)(=O)Nc2ccccc2)cc1 10 µM
Cc1ccc2nc(C)cc(N/N=C/c3ccc(F)cc3)c2c1 15.8 µM
C=CCn1c(SCc2csc(C)n2)nc2scc(-c3ccc(C)o3)c2c1=O 10 µM
